From PubChem BioAssay (NCATS) come the findings set out here.

Assay [1] is described as follows: qHTS profiling of the MIPE4 collection as inhibitors of Plasmodium falciparum (3D7) proliferation (AID 743344).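 Also: scaled between DMSO vehicle wells and 0.29 µM artemisinin as full inhibition.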 Particulars: P. falciparum 3D7 in erythrocytes, SYBR Green DNA fluorescence, 72 h; at 28.5 µM unless noted. The essentials:
(§1)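 Erythrocytes infected with P. falciparum (0.3% parasitemia, 2.5% hematocrit) incubated with compounds 72 h at 37 C, 5% CO2. Lysis with saponin/Triton buffer containing SYBR Green I, overnight at room temperature in the dark; DNA fluorescence (485/535 nm) normalised to 0.29 uM artemisinin and DMSO.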
(Quantitative high-throughput screening tests each substance at several concentrations.)

Assay [2] in a line: qHTS profiling of the MIPE4 collection as inhibitors of Plasmodium falciparum (DD2) proliferation (AID 743345). The following applies: P. falciparum Dd2 in erythrocytes, SYBR Green DNA, 72 h; at 28.5 µM unless noted. A digest of the protocol:
as §1

Values joined by “and” are separate entries in the source; they are usually repeats but may differ in a detail not shown here. Equal entries are not always repeated. Non-standard residues stand in square brackets, D forms with d. Residues, ends and D or L forms follow the SMILES beside them. *: point of attachment. Nva = CCC[C@H](N)C(=O)O; Cbz = O=C(OCc1ccccc1)*

Turning to `NC(=O)c1ncn([C@@H]2O[C@H](CO)[C@@H](O)[C@@H]2O)c1O`, the parasite growth, % of DMSO control in assay [1] was found to be 109%. Further, the parasite growth remaining, % of DMSO control (lower = more inhibition) in assay [2] was determined as 33.1%.
With `CC(Oc1ccc(O)cc1)(P(=O)(O)O)P(=O)(O)O`, in assay [1], the parasite growth, % of DMSO control is 64.8%. In assay [2], the parasite growth remaining, % of DMSO control (lower = more inhibition) came to 101%.
The compound `O=C(c1ccc(F)cc1)N1CCC[C@H](c2nc(-c3ccc(F)cc3)no2)C1` had a parasite growth, % of DMSO control in assay [1] of 74.1%. In assay [2], the parasite growth remaining, % of DMSO control (lower = more inhibition) is 94.6%.
For the compound `COc1ccc(CCC(=O)c2c(O)cc(O[C@@H]3O[C@H](CO)[C@@H](O)[C@H](O)[C@@H]3O[C@@H]3O[C@@H](C)[C@H](O)[C@@H](O)[C@@H]3O)cc2O)cc1O`, the parasite growth, % of DMSO control in assay [1] turned out to be 6.07%. In addition, the parasite growth remaining, % of DMSO control (lower = more inhibition) in assay [2] was 17.8%.
In assay [1], `CC(C)(C)[N+]([O-])=Cc1ccc(S(=O)(=O)O)cc1S(=O)(=O)O` gave a parasite growth, % of DMSO control of 102%. Moreover, in assay [2], the parasite growth remaining, % of DMSO control (lower = more inhibition) was 92.1%.
The compound `N#CC(=C(O)c1ccc(Cl)cc1Cl)c1nc2cc(Cl)ccc2c(=O)[nH]1` came in with a parasite growth, % of DMSO control in assay [1] of 36.6%. Also, in assay [2], the parasite growth remaining, % of DMSO control (lower = more inhibition) turned out to be 99.7%.
Regarding `CC1=C(C(=O)Nc2cc3cn[nH]c3cc2F)C(c2ccc(Cl)cc2F)N=C(c2ccnc(Cl)c2)N1` (configuration not stated), the parasite growth, % of DMSO control in assay [1] stood at 13.2%. Besides, the parasite growth remaining, % of DMSO control (lower = more inhibition) in assay [2] stood at 36.2%.
`O=C(O)[C@H](CC(=O)N1C[C@@H]2CCCC[C@H]2C1)Cc1ccccc1` showed a parasite growth, % of DMSO control in assay [1] of 71.6%. Also, the parasite growth remaining, % of DMSO control (lower = more inhibition) in assay [2] was 103%.
`CC1(C)O[C@@H]2C[C@H]3[C@@H]4CCC5=CC(=O)C=C[C@]5(C)[C@@H]4[C@@H](O)C[C@]3(C)[C@]2(C(=O)CO)O1` yielded a parasite growth, % of DMSO control in assay [1] of 7.1%. Further, the parasite growth remaining, % of DMSO control (lower = more inhibition) in assay [2] was 49.3%.
As for `CS(=O)(=O)N1CCc2c(-c3cnc(N)nc3)nc(N3CCOCC3)nc21`, the parasite growth, % of DMSO control in assay [1] was found to be 5.02%. Moreover, the parasite growth remaining, % of DMSO control (lower = more inhibition) in assay [2] worked out at 9.76%.
For `Cc1cn([C@@H]2O[C@H](CO)[C@@H](O)[C@H]2F)c(=O)[nH]c1=O`, the parasite growth, % of DMSO control in assay [1] stood at 100%. For the same compound, the parasite growth remaining, % of DMSO control (lower = more inhibition) in assay [2] is 94.7%.
On the same counts, the results for `COc1cc(N2CCC(C(N)=O)CC2)ccc1Nc1nc(N)c(Cl)c(Nc2ccccc2S(=O)(=O)C(C)C)n1` are 38.7% and 37.8%.
Compound `CN[C@@H]1C[C@H]2O[C@@](C)([C@H]1OC)n1c3ccccc3c3c4c(c5c6ccccc6n2c5c31)C(=O)N[C@H]4O` returned a parasite growth, % of DMSO control in assay [1] of 5.29%. In assay [2], the parasite growth remaining, % of DMSO control (lower = more inhibition) came out at 6.48%.
`N#Cc1cc(NC(=O)Nc2nnc(-c3ccncc3)s2)ccc1-c1cn[nH]c1`: the parasite growth, % of DMSO control in assay [1] came to 45.1%. In assay [2], the parasite growth remaining, % of DMSO control (lower = more inhibition) amounted to 101%.
Regarding `O=[N+]([O-])c1cn2c(n1)OC[C@@H](OCc1ccc(OC(F)(F)F)cc1)C2`, in assay [1], the parasite growth, % of DMSO control is 94.2% and 79.4%. Moreover, the parasite growth remaining, % of DMSO control (lower = more inhibition) in assay [2] is 99.7% and 101%.
As to `C[C@]12CCC(=O)C=C1[C@@H]1CC1[C@H]1[C@H]3[C@@H]4C[C@H]4[C@@]4(CCC(=O)O4)[C@@]3(C)CC[C@H]12` (some centres not stated), the parasite growth, % of DMSO control in assay [1] was determined as 65.8%. In addition, in assay [2], the parasite growth remaining, % of DMSO control (lower = more inhibition) came to 82.7%.
Consider `COc1ccc(Nc2cc(-c3cnc(N)nc3)nc(N3CCOCC3)n2)cn1`, for which the parasite growth, % of DMSO control in assay [1] came to 16.3%. In addition, the parasite growth remaining, % of DMSO control (lower = more inhibition) in assay [2] turned out to be 11.1%.
In assay [1], `CC(C)c1cc(C(C)C)c(CC(=O)NS(=O)(=O)Oc2c(C(C)C)cccc2C(C)C)c(C(C)C)c1` came in with a parasite growth, % of DMSO control of 82.5%. Moreover, in assay [2], the parasite growth remaining, % of DMSO control (lower = more inhibition) was 89.6%.
As to `Oc1ccc([C@@H]2Oc3ccc(O)cc3[C@@H]3CCC[C@@H]32)cc1`, the parasite growth, % of DMSO control in assay [1] came to 43.6%. Also, in assay [2], the parasite growth remaining, % of DMSO control (lower = more inhibition) was 90.8%.
With `CNC(=O)c1ccc(Nc2cc(Nc3ccccc3S(=O)(=O)C(C)C)c3cc[nH]c3n2)nc1`, in assay [1], the parasite growth, % of DMSO control amounted to 4.82%. Also, the parasite growth remaining, % of DMSO control (lower = more inhibition) in assay [2] is 11.9%.
With `CCC[C@@H](C=O)NC(=O)[C@H](CC(C)C)NC(=O)[C@H](CC(C)C)NC(=O)OCc1ccccc1` (Cbz-Leu-Leu-[Nva]-aldehyde), the parasite growth, % of DMSO control in assay [1] came to 4.86%. In addition, the parasite growth remaining, % of DMSO control (lower = more inhibition) in assay [2] came to 6.49%.
